The campaign covered roughly 76,000 compounds. About 1,900 (2.5%) were called active. Another 5% or so got no clear call; they are omitted. The call rests on the fitted dose curve; in most records, active means well fitted inhibition curve with a large enough effect; inconclusive means small, poorly fitted or top-dose-only effect; inactive means flat fitted curve, though single readings scatter. What follows is part of a selection rich in actives, with near analogues and random picks from the rest. A call without a number means that no potency is given here.
Biological target: Luciferin 4-monooxygenase (Photinus pyralis) (UniProt P08659)
Test: Firefly luciferase inhibition profiling of diverse chemical library using quantitative high-throughput screening; further: nearly all actives have a fitted effect of over 65% in size
Conditions: purified P. pyralis luciferase, luminescence, biochemical; series mostly up to 115 µM
From the text: Firefly (Photinus pyralis) luciferase is one of the most commonly used transcriptional reporters for a number of reasons. It is considered one of the more dynamically responsive reporters - that is, responsive to changes in reporter transcription - as it requires no post-translational modifications and is enzymatically active directly after protein synthesis (Wood, 1998). Additionally, the half-life of the luciferase protein is short relative to other reporter-gene products (Wood, 1995). Whereas reporters with long half-lives potentially allow for increased signal due to accumulation of reporter-gene product, once accumulated in the cell, dynamic changes in reporter-gene expression may be difficult to detect(Fan and Wood, 2007; Almond et al., 2004). It has been shown that wild-type P. pyralis luciferase has a half-life of approximately four hours in mammalian cells (Thompson et al., 1991). Firefly luciferase reporter-gene assays are also generally considered one of the most sensitive assay types (Wood, 1995; Wood, 1998). Although light produced in a bioluminescence reaction is of lower intensity than that produced during fluorescence emission, this is offset by little to no background light inherent to luminescent assays. Thus the luciferase reporter can be expressed at much lower levels than fluorescent proteins while still providing robust signal. However, it was initially observed, in 1991, by Thompson et al., that compounds that resemble the substrates of firefly luciferase (FLuc) can act as competitive inhibitors of the enzyme, and that these compounds, upon interaction with luciferase in the cell, can actually stabilize the protein and increase its half-life. Accumulated intracellular FLuc protein can be measured as an increase in luminescence signal, upon addition of detection reagents (which contain high concentrations of FLuc substrates) commonly used in high-throughput screening. In cell-based reporter gene assays that use FLuc as the reporter gene to quantitate the potential influence of a given compound against the target biology, this apparent increase in luminescence can mistakenly be interpreted as identification of a compound that is active against the target of interest. FLuc inhibitory compounds that stabilize the FLuc protein will give an identical read-out, making it difficult to distinguish compounds that are active against the target from those active against FLuc. In summary, the results generated here constitutes a valuable resource for the scientific community and provides insight on identifying compounds with inhibitory activity for the commonly-used reporter, firefly luciferase. References: -Almond, B., Zdanovsky, A., Zdanovskaia, M., Ma, D., Stecha, P., Paguio, A., Garvin, D., and Wood, K. (2004). Introducing the Rapid Response Reporter Vectors. Promega Notes 87, 18-22. -Fan, F., and Wood, K.V. (2007). Bioluminescent assays for high-throughput screening. Assay Drug Dev Technol 5, 127-136. -Thompson, J.F., Hayes, L.S., and Lloyd, D.B. (1991). Modulation of firefly luciferase stability and impact on studies of gene regulation. Gene 103, 171-177. -Wood, K.V. (1998). The chemistry of bioluminescent reporter assays. Promega Notes 65, 14-20. -Wood, K.V. (1995). Marker proteins for gene expression. Curr Opin Biotechnol 6, 50-58.
Reagents: 50mM Tris acetate, pH 7.5; 10mM Mg acetate; 10uM D-luciferin (Sigma #L9504); 10uM ATP; 0.01% Tween-20; 0.05% BSA; 10nM P. pyralis luciferase (Sigma #L9506) Control compounds used were two known firefly luciferase inhibitors (compounds (2) and (5) in Auld et al., 2010), and DMSO. Assay Summary: Three microliters containing firefly luciferase substrates in buffer (final concentrations: 50mM Tris acetate, pH 7.5, 10mM Mg acetate, 0.01% Tween-20, 0.05% BSA, 10uM D-luciferin, and 10uM ATP) are dispensed into each well of a Greiner white, solid-bottom 1536-well format plate using a flying reagent dispenser (FRD). […]

Luciferin 4-monooxygenase (Photinus pyralis), sequence (P08659 whole entry, looked up): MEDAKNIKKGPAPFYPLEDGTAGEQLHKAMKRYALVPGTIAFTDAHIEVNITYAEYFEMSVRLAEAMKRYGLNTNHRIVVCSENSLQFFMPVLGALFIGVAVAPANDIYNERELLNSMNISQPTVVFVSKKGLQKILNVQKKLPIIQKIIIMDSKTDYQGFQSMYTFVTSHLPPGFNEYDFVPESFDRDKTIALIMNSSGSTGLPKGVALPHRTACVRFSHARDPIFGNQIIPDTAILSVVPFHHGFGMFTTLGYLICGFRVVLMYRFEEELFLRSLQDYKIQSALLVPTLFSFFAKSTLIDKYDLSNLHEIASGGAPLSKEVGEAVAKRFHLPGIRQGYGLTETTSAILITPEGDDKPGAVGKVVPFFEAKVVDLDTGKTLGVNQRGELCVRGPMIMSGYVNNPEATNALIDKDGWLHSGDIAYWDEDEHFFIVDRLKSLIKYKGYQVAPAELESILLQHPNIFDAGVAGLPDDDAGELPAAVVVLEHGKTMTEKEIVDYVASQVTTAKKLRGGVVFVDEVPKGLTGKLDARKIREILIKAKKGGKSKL

| SMILES | Potency |
| --- | --- |
| CC(C)COc1cc(=O)n2c(c1C(=O)NCCCN1CCOCC1)CCCCC2 | inactive |
| Cn1cnc(S(=O)(=O)N2CCC(N(C(=O)C3CC3)C3CCOCC3)CC2)c1 | inactive |
| COCc1nc(C2CC(NC(=O)c3cc(-c4ccsc4)n[nH]3)C2)cc(=O)[nH]1 (stereo not given) | 28.2 µM (active) |
| O=C([C@H]1C[C@H](Oc2cccnc2)CN1C(=O)CCCc1ccccc1)N1CCOCC1 | inactive |
| Cc1cccn2c(CC(=O)NCC3CCN(c4cnn(C)c(=O)c4)C3)cnc12 (stereo not given) | inactive |
| COc1ccc(-c2ncc3c(n2)OCCN(CC2CC2)C3=O)cc1 | 1.26 µM (active) |
| CCc1noc(-c2cccn3c(CNC(=O)c4ccncc4)nnc23)n1 | inactive |
| Cc1c(-c2ccc(F)cc2)[nH]c2ccc(CNC(=O)c3ccc(CO)o3)cc12 | inactive |
| Cc1ccc(CS(=O)(=O)N2CCC(C3CCNC3)CC2)cc1C (stereo not given) | inactive |
| Cc1cccc(C(=O)N2CCCC(C(=O)N3CCN(c4ccccn4)CC3)CCNC(=O)CC2)c1 (stereo not given) | inactive |
| Cc1nn(-c2ccc(C(C)C)cc2)c(C)c1[C@@H]1C=C[C@@H](NC(=O)Nc2ccccc2)C1 | 3.55 µM (active) |
| Cc1cccc(CN2CCc3nc(C(=O)Nc4ccc(Cl)cc4)oc3CC2)c1 | inactive |
| O=C(NCc1nnc2c(-c3nc(C4CC4)no3)cccn12)c1cccnc1 | inactive |
| Cc1ccc(-c2nc(CNS(=O)(=O)C3CC3)[nH]c2-c2ccccn2)cc1 | inactive |
| Cn1ccc(Nc2cc3c(cn2)CN(CCc2ccccc2)CCN3)n1 | inactive |
| COCCc1noc(CC2CCOC3(CCN(C(=O)C4CCCC4)CC3)C2)n1 (stereo not given) | inactive |
| Cc1ccc(-c2ccc3nnc(CNC(=O)c4ccccn4)n3n2)cc1 | inactive |
| Cc1ccc(C(=O)NC2CCN(c3cc(-c4cccs4)[nH]n3)C2)cc1 (stereo not given) | inactive |
| Cc1cccc(N2C(=O)CSC23CCN(C(=O)C2CCC2)CC3)c1 | inactive |
| COc1ccc(CN2C(=O)CO[C@H](c3ccc(NC(=O)c4ccccc4OC)cc3)[C@H]2CO)cc1 | inactive |
| CC(C)CN1CCN(C(=O)c2cc3c(s2)CCN(C(=O)c2ccc(Cl)cc2)C3)CC1 | inactive |
| Cc1ccc(C(=O)N2CCC(c3nn(-c4ccccc4)c(=O)[nH]3)CC2)cc1 | inactive |
| O=C(NC1CC1)[C@@H]1C[C@H](Oc2cccnc2)CN1C(=O)C1CCC1 | inactive |
| COc1ccc(C(=O)NCc2nnc3ccc(-c4ccc(C)cc4)nn23)cc1F | inactive |

| SMILES | Potency |
| --- | --- |
| Cc1nnn2c(C(=O)NC3CC3)cccc12 | 7.08 µM (active) |
| Cc1cc(C)cc(C(=O)Nc2ccc3c(N4CCCC4)ncnc3c2)c1 | inactive |
| COc1ccc(CCC(=O)N2CCC(c3n[nH]c(=O)n3-c3ccc(C)cc3)CC2)cc1 | inactive |
| COC(=O)c1ccccc1NC(=O)Cn1nc2n(c1=O)CCCCC2 | inactive |
| CN(C)C[C@@H]1CN(Cc2ccccn2)C[C@H]1NC(=O)c1ccc2cc[nH]c2c1 | inactive |
| CN1c2cc(C(=O)Nc3ccccc3)ccc2C(=O)N2CCCCCC21 (stereo not given) | 6.31 µM (active) |
| COc1ccc(CN2CCc3nn(CC4CC4)c(=O)n3CC2)cc1 | inactive |
| Cc1ccc(C(=O)Nc2ccc(C(O)[C@H]3COCC(=O)N3Cc3ccccc3F)cc2)cc1 (stereo not given in full) | 28.2 µM (active) |
| O=C(NCc1ccc(F)c(Cl)c1)C1CCN(C(=O)c2ncn3c2COC(c2ccccc2)C3)CC1 (stereo not given) | 11.2 µM (active) |
| N#Cc1cc2c(nc1N1CCN(C3CCCC3)C(CCO)C1)CCCC2 (stereo not given) | inactive |
| CCCNC(=O)C(NC(=O)c1cccc(OC)c1)C1CCN(C(=O)c2ccccc2F)CC1 (stereo not given) | inactive |
| COc1ccc(Nc2nc(-c3cccc(OC)c3OC)no2)cc1 | 22.4 µM (active) |
| CC(C)NC(=O)C1COC2(CCN(C(=O)c3ccccc3Cl)CC2)N1C(=O)c1ccccc1 (stereo not given) | inactive |
| Cc1cccc(NC(=O)C2CC(=O)N(c3n[nH]c4ccccc34)C2)n1 (stereo not given) | inactive |
| O=[N+]([O-])c1cccc(-c2noc([C@@H]3C[C@@H](O)CN3Cc3cccnc3)n2)c1 | inactive |
| CCN1c2cc(C(=O)Nc3ccc(OC)c(F)c3)ccc2C(=O)N2CCCCC21 (stereo not given) | inactive |
| C[C@@H](NC(=O)C1=C[C@@H](NC(=O)CC2(CC(=O)O)CCCC2)[C@@H](O)[C@H](O)C1)C(N)=O | inactive |
| CC(=O)NC1(C)CCN(Cc2cccc(-c3ccc(C(=O)c4ccccc4)cc3)c2)C1 (stereo not given) | 39.8 µM (active) |
| COc1ccc(OC)c(S(=O)(=O)N2CCCCCCNC(=O)CC2c2ccccc2)c1 (stereo not given) | inactive |
| Cc1cccnc1C(=O)N[C@@H]1CN(c2ncccn2)C[C@H]1CO | inactive |
| O=C(c1ccc(-c2ccc(N3CCCCC3)nc2)cc1)N1CCOCC1 | 35.5 µM (active) |
| CC(=O)N1CCc2[nH]cnc2C12CCN(C(=O)C(C)Oc1ccccc1)CC2 (stereo not given) | inactive |
| COc1ccc(NC(=O)CCC2CCN(S(=O)(=O)c3ccc(C)cc3)CC2)cc1F | inactive |
| CCOc1ccc(C(=O)N2CCC(Cc3nc(C(C)C)no3)CC2)cc1 | inactive |

| SMILES | Potency |
| --- | --- |
| Nc1nc(C2CC(NC(=O)CCc3nc4ccc(F)cc4[nH]3)C2)cc(=O)[nH]1 (stereo not given) | inactive |
| COc1ccccc1-c1cc(-c2cn[nH]c2)c2cncn2c1 | inactive |
| CC(=O)N(C1CC1)C1CCOC2(CCN(C(=O)CCc3ccccc3)CC2)C1 (stereo not given) | inactive |
| O=C1NC2(CCN(Cc3ccccc3)C2)OCc2ccccc21 (stereo not given) | inactive |
| O=C(NCC1Cn2cccc2C(=O)N1Cc1ccccc1)c1ccc(F)cc1 (stereo not given) | inactive |
| O=C(O)[C@@H]1CN(C(=O)NC2CCCC2)C[C@H]1c1ccccn1 | inactive |
| O=C1CN(Cc2ccc(-c3ccccc3)cc2)CCN1c1cc(Cl)ncn1 | inactive |
| CN(Cc1ccccc1F)Cc1ccccc1F | inactive |
| CN1C(=O)CO[C@H]2CN(C(=O)c3ccccc3)C[C@H]21 | inactive |
| Cc1cccc(CN2C[C@@H]3C(=O)N(Cc4ccc5c(c4)OCO5)C(=O)[C@@H]3C2)c1 | inactive |
| COc1ccnc(CN2CCN(C)C3(CCC(=O)N(C)CC3)C2)c1OC (stereo not given) | inactive |
| CCC(C(=O)Nc1ccc2c(c1)CN(Cc1cc(F)cc(F)c1)C(=O)CO2)c1ccccc1 (stereo not given) | inactive |
| CCn1ncc(N2CCC(NC(=O)C(C)c3ccccc3)CC2)cc1=O (stereo not given) | inactive |
| COCCNC(=O)[C@@H]1C[C@H](Oc2cccnc2)CN1C(=O)c1ccc(OC)nc1OC | inactive |
| Cc1ccccc1CN1CCOc2cc([S+](=O)([O-])N(C)C)ccc2C1 | inactive |
| COc1ccc(NC(=O)Cn2c(C)ccc(NS(=O)(=O)c3ccccc3)c2=O)cc1 | inactive |
| Cc1cccc2c(C3CCN(S(=O)(=O)c4cc(Cl)cc(Cl)c4)CC3)c[nH]c12 | inactive |
| O=C(CCc1ccccc1)NCCn1cccc1-c1nc(-c2ccc3c(c2)OCO3)no1 | 50.1 µM (active) |
| CN(Cc1ccccc1)C(=O)C[C@@H]1CCNC[C@@H]1Cc1cc(-c2ccc(C(C)(C)C)cc2)on1 | inactive |
| Cc1noc(-c2cccn3c(CNC(=O)c4ccco4)nnc23)n1 | inactive |
| COc1cccc(-c2nc(N3CCOCC3)cc3c2CN(CC2CC2)C3=O)c1 | inactive |
| CN(C)c1ccc(NC(=O)COc2ccc(-c3nnc4n3CCCC4)cc2)cc1 | inactive |
| CN(C)C(=O)CC(O)c1cc2n(n1)CCN(C(=O)Cc1ccsc1)C2 (stereo not given) | inactive |
| Cc1ccc(CNC(=O)c2ccc3c(c2)N(C)C2CCCCN2C3=O)cc1C (stereo not given) | inactive |

| SMILES | Potency |
| --- | --- |
| COc1cccc(-c2ccc(F)c(C(N)=O)c2)c1OC | inactive |
| O=C(NC1CCCN(c2cc(-c3ccc(Cl)cc3)[nH]n2)C1)c1ccncc1 (stereo not given) | 12.6 µM (active) |
| CCC(CC)N1CCN(C(=O)c2ccc3c(c2)N(S(C)(=O)=O)CC3)CC1 | 35.5 µM (active) |
| O=C(NCc1ccnc2[nH]ccc12)c1ccccn1 | 28.2 µM (active) |
| O=C(Nc1ccccc1)c1nc2c(o1)CCN(Cc1cccc(Cl)c1)CC2 | 1.58 µM (active) |
| C=CCC1(OC)CCN(C(=O)c2cnn3cc(CN(CC)CC)cnc23)CC1 | inactive |
| CC(C)NC(=O)N1Cc2[nH]cnc2C[C@H]1c1nc(-c2ccc(Cl)cc2)no1 | inactive |
| CCCNC(=O)CCC1CCN(C(=O)c2ccc(C)cc2)CC1 | 31.6 µM (active) |
| COCCNC(=O)[C@H]1C[C@H](Oc2cccnc2)CN1S(=O)(=O)c1cn(C)cn1 | inactive |
| CCNC(=O)N1CCCC1c1noc(CCC(=O)NCC2CC2)n1 (stereo not given) | inactive |
| CCNC(=O)O[C@@H]1CO[C@H]2[C@@H]1OC[C@@H]2NC(=S)Nc1cccc2ccccc12 | inactive |
| Cc1ccc(C(=O)Nc2ccc3ncnc(N4CCCCC4)c3c2)s1 | inactive |
| COc1nccc(N2CCC(CC(=O)NCc3ccc(F)cc3Cl)CC2)n1 | inactive |
| Cc1ccc(C(=O)Nc2ccc3c(N4CCCCC4)ncnc3c2)s1 | 22.4 µM (active) |
| O=C(c1ccc2nc(-c3ccc(F)cc3)cn2c1)N1CCSCC1 | inactive |
| Cc1cccc(-c2cc(C3CCN(S(=O)(=O)c4cccc(C#N)c4)CC3)[nH]n2)c1 | inactive |
| Cc1ccc(C(=O)N2CCCC(c3nc(-c4ccccc4)no3)CCNC(=O)CC2)cn1 (stereo not given) | 28.2 µM (active) |
| O=C(c1ccc2c(c1)[nH]c(=O)n2C1CCC(O)CC1)N1CCc2ccccc2C1 (stereo not given) | inactive |
| Cc1nn2c(c1-c1ccccc1C(C)C)N(C(=O)c1cccc(C#N)c1)CCC2 | inactive |
| Cc1cccc(S(=O)(=O)N2CCc3c(C(=O)NC(C)C)cccc32)c1 | inactive |
| CN(CCCNC1CCC2(CCNCC2)CC1)c1ccccc1 | inactive |
| O=C(NCc1ccccc1)NC1CCc2nn(CC3CC3)c(=O)n2CC1 (stereo not given) | inactive |
| OC1(CN2CCCCC2)CCN(c2nc3ccccc3s2)C1 (stereo not given) | 10 µM (active) |

From PubChem BioAssay AID1347043 (National Center for Advancing Translational Sciences (NCATS), 2019)
